# Results as given in PubChem BioAssay (NCATS).
# Where “and” joins values, the source holds several entries; their conditions need not be identical. Equal entries are not always repeated. Records with an inconclusive call do not appear. A call without a number means that no potency is given here. Calls of active or inactive are those of the source. Calls follow the shape of the dose curve; as a rule, active = well fitted curve in the direction sought with a large enough effect; inconclusive = small, poorly fitted or top-dose-only effect, or another doubt; inactive = no such curve, though single readings can be large; an effect the other way counts as inactive or inconclusive.
# Legend:
# [1] = tested on: Zika virus NS2B-NS3 protease; assay: Primary screen GU AMC qHTS for Zika virus inhibitors (AID 1347154); conditions: Zika NS2B-NS3 unlinked protease, AMC fluorogenic substrate; series mostly up to 54.1 µM; also: nearly all actives have a fitted effect of over 70% in size
# Outline: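 Unlinked Zika NS2B hydrophilic domain/NS3 protease domain noncovalent complex (25 nM final) in 10 mM Tris-HCl pH 8.0, 0.01% Tween 20, with AMC peptide substrate. Fluorescence (ex 340, em 450 nm) change over 15 min, room temperature; percent inhibition fitted to 4-parameter Hill equation.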
# [2] = tested on: Zika virus NS2B-NS3 protease (linked construct); assay: Primary screen NINDS Rhodamine qHTS for Zika virus inhibitors (AID 1347160); conditions: purified NS2B-NS3 protease, Rhodamine110 substrate fluorescence; series mostly up to 57.1 µM; also: nearly all actives have a fitted effect of over 55% in size
# Outline: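 Kinetic fluorescence (Ex 480 nm, Em 540 nm) over 15 min with 1.5 microM Rhodamine110 peptide and 25 nM linked protease.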
# [3] = target: Lysine-specific demethylase 5B (Homo sapiens) (UniProt Q9UGL1); assay: Optimization screen for KDM5B Histone Demethylases FDH coupled qHTS against the LOPAC library (AID 1347166); conditions: KDM5B demethylation, FDH-coupled NADH fluorescence (FDH is formaldehyde dehydrogenase); series mostly up to 57.5 µM
# Sequence of Lysine-specific demethylase 5B (Homo sapiens) (Q9UGL1 whole entry, looked up): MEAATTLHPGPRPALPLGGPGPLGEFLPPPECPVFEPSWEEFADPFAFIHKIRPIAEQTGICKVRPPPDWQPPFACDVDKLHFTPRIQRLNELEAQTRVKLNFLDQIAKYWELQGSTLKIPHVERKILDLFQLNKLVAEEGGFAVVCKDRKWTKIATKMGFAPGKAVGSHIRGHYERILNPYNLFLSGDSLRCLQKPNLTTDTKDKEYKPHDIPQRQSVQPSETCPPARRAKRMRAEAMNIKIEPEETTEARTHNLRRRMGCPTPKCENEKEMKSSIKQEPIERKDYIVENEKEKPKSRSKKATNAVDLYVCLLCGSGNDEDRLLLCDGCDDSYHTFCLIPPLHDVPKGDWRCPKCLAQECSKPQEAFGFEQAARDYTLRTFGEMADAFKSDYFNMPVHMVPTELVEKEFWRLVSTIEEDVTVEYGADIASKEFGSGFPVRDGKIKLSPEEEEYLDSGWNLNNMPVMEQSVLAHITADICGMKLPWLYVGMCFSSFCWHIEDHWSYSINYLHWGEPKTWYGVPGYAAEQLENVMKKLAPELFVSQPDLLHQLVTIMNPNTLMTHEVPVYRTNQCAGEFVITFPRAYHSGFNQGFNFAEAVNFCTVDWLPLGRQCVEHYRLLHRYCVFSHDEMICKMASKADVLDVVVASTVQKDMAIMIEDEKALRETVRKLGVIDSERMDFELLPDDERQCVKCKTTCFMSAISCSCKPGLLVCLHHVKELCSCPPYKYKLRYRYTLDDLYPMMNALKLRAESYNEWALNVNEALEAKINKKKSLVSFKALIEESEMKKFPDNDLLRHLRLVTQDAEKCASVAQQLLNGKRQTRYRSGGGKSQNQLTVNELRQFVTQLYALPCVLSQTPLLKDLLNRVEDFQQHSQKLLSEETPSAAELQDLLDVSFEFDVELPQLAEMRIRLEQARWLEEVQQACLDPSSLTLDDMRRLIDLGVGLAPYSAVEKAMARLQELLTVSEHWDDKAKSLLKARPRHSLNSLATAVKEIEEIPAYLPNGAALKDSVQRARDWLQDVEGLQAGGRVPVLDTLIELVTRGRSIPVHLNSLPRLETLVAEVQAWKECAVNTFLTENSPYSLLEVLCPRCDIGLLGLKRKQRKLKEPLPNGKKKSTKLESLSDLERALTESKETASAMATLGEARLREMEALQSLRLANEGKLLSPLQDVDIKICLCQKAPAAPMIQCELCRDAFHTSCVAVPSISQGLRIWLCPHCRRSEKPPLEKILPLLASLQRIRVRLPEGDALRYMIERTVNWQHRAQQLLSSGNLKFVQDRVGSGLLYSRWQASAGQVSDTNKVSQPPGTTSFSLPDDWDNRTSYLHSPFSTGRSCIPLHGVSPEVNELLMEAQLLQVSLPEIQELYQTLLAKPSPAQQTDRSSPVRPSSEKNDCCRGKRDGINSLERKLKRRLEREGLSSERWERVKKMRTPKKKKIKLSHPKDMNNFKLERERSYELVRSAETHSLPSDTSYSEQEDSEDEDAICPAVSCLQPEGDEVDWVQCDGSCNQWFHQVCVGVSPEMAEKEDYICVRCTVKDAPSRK
# Outline: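 KDM5BDeltaAP (200nM final) preincubated 10 min with compound, then 12.5uM H3K4Me3, 25uM a-ketoglutarate, ascorbate, Fe(II), NAD+ and FDH added; 50mM HEPES pH 7.5, 0.01% Tween-20. NADH fluorescence (340/450 nm) change over 30 min, room temperature.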
# [4] = ZIKV-mCherry secondary qHTS for Zika virus inhibitors (AID 1347158); conditions: Vero cells, ZIKV-mCherry infection imaging, 48-72 h; series mostly up to 49.2 µM; also: top concentration of the series differs between compounds
# Outline: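 Vero, 5,000 cells/well, o/n 37 °C; cpd pin-transferred in DMSO; ZIKV-mCherry MOI 1, 48-72 h 37 °C; 32% PFA stock fix, Hoechst; imaged 10x DAPI/mCherry; mCherry+ threshold 450 RFU; % infection.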
# [5] = Confirmatory screen NINDS Rhodamine qHTS for Zika virus inhibitors (AID 1347161); conditions: purified enzyme assay, Rhodamine110 substrate fluorescence, 15 min; series mostly up to 228 µM; also: potency is read from the fitted curve at half-maximal effect; nearly all actives have a fitted effect of over 60% in size
# Outline: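 Aprotinin served as in-plate control. Conditions: 25 nM linked NS2B-NS3, pH 8.0 Tris buffer, titrated compounds, 15 min preincubation and 15 min reaction with 1.5 microM Rhod110 substrate at room temperature.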
# [6] = tested on: Zika virus NS2B-NS3 protease (linked); assay: 384 well plate NINDS AMC confirmatory qHTS for Zika virus inhibitors (AID 1347163); conditions: Recombinant NS2B-NS3 protease, Ac-VKTGKR-AMC fluorescence; also: potency is read from the fitted curve at half-maximal effect; nearly all actives have a fitted effect of over 50% in size
# Outline: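 Linked NS2B-NS3 protease (final 5 nM, 30 nM or 60 nM) was preincubated with compounds (final up to 1 mM) for ~15 minutes. Ac-VKTGKR-AMC substrate (final 30 microM) then reacted for 25 minutes at room temperature in the dark. Fluorescence (ex 355/em 460 nm) was normalized to no-enzyme and no-inhibitor controls.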
# [7] = tested on: Zika virus NS2B-NS3 protease (linked construct); assay: 384 well plate NINDS Rhodamine confirmatory qHTS for Zika virus inhibitors (AID 1347164); conditions: rhodamine-110 peptide substrate fluorescence;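 also: fluorescence from protease cleavage of Ac-LKRR-rhodamine 110 substrate; potency is read from the fitted curve at half-maximal effect; nearly all actives have a fitted effect of over 65% in size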
# Outline: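 Fluorescence at 485/538 nm was measured 25 minutes after adding 10 microM Ac-LKRR-Rd substrate, in the dark at room temperature. The protease (5, 30 or 60 nM final) had been preincubated ~15 minutes with compound; aprotinin as control.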
smiles,measurement,setting,value
COc1ccc(N(C(=O)Oc2c(C)cccc2C)c2ccnc(Nc3ccc(N4CCN(C)CC4)cc3)n2)c(OC)c1,Potency,[1],inactive
same,Potency,[2],inactive
COC1=C[C@@H]2[C@@H]3Cc4ccc(OC)c(O)c4[C@]2(CCN3C)CC1=O,Potency,[1],inactive
same,Potency,[2],inactive
CCN1CCN(C(=O)Cc2ccc(Nc3ncc(F)c(Nc4ccc(C(=O)Nc5ccccc5Cl)cc4)n3)cc2)CC1,Potency,[1],inactive
same,Potency,[2],inactive
CC[C@@H](C(N)=O)N1CCCC1=O,Potency,[1],inactive
same,outcome,[3],inactive
CC(=O)[C@H]1CCC2C3CC[C@H]4C[C@H](O)CC[C@]4(C)C3CC[C@@]21C (some centres not stated),outcome,[3],inactive
CCCN1CCC[C@H](c2cccc(O)c2)C1,outcome,[3],inactive
CC1=NN=C(c2ccc(N)cc2)c2cc3c(cc2C1)OCO3,outcome,[3],inactive
CN(C)[C@@H]1C(=O)C(C(N)=O)=C(O)[C@@]2(O)C(=O)C3=C(O)c4c(O)cccc4[C@@](C)(O)[C@H]3[C@H](O)[C@@H]12,outcome,[4],inactive
same,Potency,[5],19.7 µM (active) and 7.82 µM (active)
same,Potency,[6],158 µM (active) and 8.91 µM (active)
same,Potency,[7],50.1 µM (active) and 2.51 µM (active)
CS(=N)(=O)CC[C@H](N)C(=O)O (some centres not stated),outcome,[3],inactive
Oc1ccc2c3c1O[C@H]1c4[nH]c5c(c4C[C@@]4(O)[C@@H](C2)N(CC2CC2)CC[C@]314)C[C@@]1(O)[C@H]2Cc3ccc(O)c4c3[C@@]1(CCN2CC1CC1)[C@H]5O4,Potency,[1],inactive
same,outcome,[3],inactive
O=C(O)[C@@H]1CCN1,outcome,[3],inactive
C[C@@H]1O[C@H](C[N+](C)(C)C)C[C@H]1O,outcome,[3],inactive
O=C(Cc1ccc(Cl)c(Cl)c1)N1CCCCC1CN1CCCC1 (configuration not stated),Potency,[1],inactive
same,outcome,[3],inactive
COC(=O)[C@@H](N)CCCN=C(N)N[N+](=O)[O-],Potency,[1],inactive
same,outcome,[3],inactive
Cc1c(C(=O)c2cccc3ccccc23)c2cccc3c2n1[C@H](CN1CCOCC1)CO3,Potency,[1],inactive
same,outcome,[3],inactive
CCCN(CCC)C1CCc2ccc(O)cc2C1 (configuration not stated),Potency,[1],inactive
same,outcome,[3],inactive
CCCCc1ccc(C(=O)O)nc1,outcome,[3],inactive
O=C(O)CC[N+](=O)[O-],outcome,[3],inactive
NC(N)=NOCCC(N)C(=O)O (configuration not stated),outcome,[3],inactive
CN1C2CCC1CC(OC(=O)c1cc(Cl)cc(Cl)c1)C2 (configuration not stated),outcome,[3],inactive
c1ccc(CCCN2CCN(CCOC(c3ccccc3)c3ccccc3)CC2)cc1,Potency,[1],inactive
same,outcome,[3],inactive
CC1=C(O)C(=O)C=C2C1=CC=C1[C@@]2(C)CC[C@@]2(C)[C@@H]3C[C@](C)(C(=O)O)CC[C@]3(C)CC[C@]12C,Potency,[5],5.53 µM (active) and 2.77 µM (active)
same,Potency,[6],79.4 µM (active)
same,Potency,[7],28.2 µM (active)
